Results as given in PubChem BioAssay AID2061319 (National Center for Advancing Translational Sciences (NCATS), 2025).
Results filed as inconclusive are left out. A number with no mark means an inactive call. The source made the active and inactive calls. The call rests on the fitted dose curve; in most records, active means well fitted inhibition curve with a large enough effect; inconclusive means small, poorly fitted or top-dose-only effect; inactive means flat fitted curve, though single readings scatter. Square brackets hold non-standard residues; d marks the D form. Peptide text beside a SMILES is read from it. Dolaproine = CO[C@@H]([C@@H]1CCCN1)[C@@H](C)C(=O)O; Dil = CC[C@H](C)[C@H](NC)[C@@H](CC(=O)O)OC; NMeV = CN[C@H](C(=O)O)C(C)C

Test: Identification of antibody-drug conjugate (ADC) payloads which are substrates of ATP-binding cassette drug efflux transporters: ABCG2-H460-MX20 cell line with Ko143
Details: H460-MX20 (ABCG2) + Ko143, CellTiter-Glo viability, 48 h; series mostly up to 28.7 µM; activity change, negative = cytotoxicity: at the top concentration
Excerpt: Antibody-drug conjugates (ADCs) feature an antibody recognizing a specific protein joined to a potent toxic payload. Numerous antibody-drug conjugates have received FDA approval; however, clinical resistance arises. Resistance mechanisms include decreased expression or mutation of the antibody target, impaired payload release, or increased expression of ATP-binding cassette (ABC) efflux transporters associated with multidrug resistance. We therefore sought to characterize the interaction of ABC multidrug transporters with ADC payloads. We performed a high-throughput screen with 27 common ADC payloads using cells lines expressing ABC transporters P-glycoprotein (P-gp, encoded by ABCB1) or ABCG2 (encoded by ABCG2). Confirmatory assays were also performed using cells transfected to express P-gp, ABCG2, or MRP1 (encoded by ABCC1). Several commonly used ADC payloads were substrates of P-gp, including calicheamicin gamma1, monomethyl auristatin E, DM1, and DM4. All the pyrrolobenzodiazepines tested - SJG136, SGD-1882, SG2057, and SG3199 - were substrates of P-gp, ABCG2, and MRP1. […] These findings highlight the risk of transporter-mediated resistance with certain ADC payloads and underscore the importance of selecting payloads that evade ABC transporter recognition in future ADC development.
HEK-293 cells were transfected with empty vector (pcDNA) or vector containing the human ABCB1 (MDR-19), ABCG2 (R-5), or ABCC1 gene (MRP1) and were maintained in EMEM with 2 mg/mL G418 added to maintain transporter expression. The HeLa derivative KB-3-1 and the P-gp overexpressing KB-8-5-11 subline were maintained in DMEM; KB-8-5-11 additionally received 100 ng/mL colchicine. H460 parental cells were obtained from the Division of Cancer Treatment and Diagnosis Tumor Repository, National Cancer Institute at Frederick, MD and were cultured in RPMI. The ABCG2 expressing subline H460 MX20 was generated by selecting H460 cells in 20 nM mitoxantrone. Media in all cases was supplemented with 10% FBS and 1% penicillin-streptomycin. We explored 27 common ADC payloads, in two orthogonal, paired cell line sets-a drug selected and transfected set for each transporter--to identify substrates of the ABC transporters P-gp and ABCG2. Compounds were sourced from Levena Biopharma (San Diego, CA), Selleck Chem (Houston, TX), ChemieTek (Indianapolis, IN), or Microsource Discovery Systems (Gaylordsville, CT). Screening was performed as previously described. Briefly, cells were plated at a density of 500 cells/well in 1536 well plates with compounds added using a 1536-head pin tool (Kalypsys, San Diego CA). Cells were incubated with cytotoxic drugs and processed with CellTiter Glo reagent (Promega, Madison, WI) to determine viability after 48 hours. P-gp substrates were identified by comparing compound activity between paired sets of low-expressing (sensitive) and over-expressing (resistant) cell lines.

Row | SMILES | Potency | activity change, negative = cytotoxicity [%]
1 | CCc1c2c(nc3ccc(O)cc13)-c1cc3c(c(=O)n1C2)COC(=O)[C@]3(O)CC | 150 nM (active) | 
2 | CC(C)(C)OC(=O)Nc1ccc2[nH]c(C(=O)N3C[C@@H](CCl)c4c3cc(O)c3ccccc43)cc2c1 | 6.7 nM (active) | 
3 | COc1cccc2c1C(=O)c1c(O)c3c(c(O)c1C2=O)C[C@@](O)(C(=O)CO)C[C@@H]3O[C@H]1C[C@H](N)[C@H](O)[C@H](C)O1 | 598 nM (active) | 
4 | COC(=O)c1cc2c3c(cc(O)c2[nH]1)N(C(=O)c1cc2cc(OC)c(OC)c(OC)c2[nH]1)CC3CCl (stereo not given) | 0.8 nM (active) | 
5 | CN(C)CCOc1ccc2[nH]c(C(=O)N3C[C@@H](CCl)c4c3cc(O)c3ccccc43)cc2c1 | 0.5 nM (active) | 
6 | CC[C@H](C)[C@@H]([C@H](N)CC(=O)N1CCC[C@H]1[C@H](OC)[C@@H](C)C(=O)N[C@@H](Cc1ccccc1)c1nccs1)N(C)C(=O)[C@@H](NC(=O)[C@@H](NC)C(C)C)C(C)C |  | -17.3
7 | CCN(C(C)=O)[C@H]1CO[C@@H](O[C@H]2[C@H](O[C@H]3C#C/C=C\C#C[C@]4(O)CC(=O)C(NC(=O)OC)=C3/C4=C\CSSSC)O[C@H](C)[C@@H](NO[C@H]3C[C@H](O)[C@H](SC(=O)c4c(C)c(I)c(O[C@@H]5O[C@@H](C)[C@H](O)[C@@H](OC)[C@H]5O)c(OC)c4OC)[C@@H](C)O3)[C@@H]2O)C[C@@H]1OC | 13.4 nM (active) | 
8 | CCN[C@H]1CO[C@@H](O[C@H]2[C@H](O[C@H]3C#C/C=C\C#C[C@]4(O)CC(=O)C(NC(=O)OC)=C3/C4=C\CSSSC)O[C@H](C)[C@@H](NO[C@H]3C[C@H](O)[C@H](SC(=O)c4c(C)c(I)c(O[C@@H]5O[C@@H](C)[C@H](O)[C@@H](OC)[C@H]5O)c(OC)c4OC)[C@@H](C)O3)[C@@H]2O)C[C@@H]1OC | 3.8 nM (active) | 
9 | CC[C@H](C)[C@@H]([C@@H](CC(=O)N1CCC[C@H]1[C@H](OC)[C@@H](C)C(=O)N[C@@H](Cc1ccccc1)C(=O)O)OC)N(C)C(=O)[C@@H](NC(=O)[C@@H](NC)C(C)C)C(C)C (H-[NMeV]V[Dil][Dolaproine]F-OH) | 15000 nM (active) | 
10 | COc1cccc2c1C(=O)c1c(O)c3c(c(O)c1C2=O)C[C@@](O)(C(=O)CO)C[C@@H]3O[C@H]1C[C@H]2[C@H](O[C@@H]3[C@@H](OC)OCCN32)[C@H](C)O1 | 0.2 nM (active) | 
